Inconclusive results are not listed. Calls of active or inactive are those of the source. Calls follow the shape of the dose curve; as a rule, active = well fitted inhibition curve with a large enough effect; inconclusive = small, poorly fitted or top-dose-only effect; inactive = flat fitted curve, though single readings scatter.
Assays:
Experiment in all cases: qHTS profiling for inhibitors of Plasmodium falciparum proliferation (AID 504749); also: nearly all actives have a fitted effect of over 60% in size
ATS95 = conditions: P. falciparum in erythrocytes, SYBR Green DNA, 72 h; series mostly up to 28.7 µM
Procedure, shortened: (§1)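 Parasite proliferation within erythrocytes, 72 h exposure. Endpoint: SYBR Green I fluorescence after overnight lysis at room temperature. Controls: 0.29 uM artemisinin, DMSO.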

C2A = conditions: P. falciparum in erythrocytes, SYBR Green DNA, 72 h; series mostly up to 28.7 µM
Procedure, shortened: as §1

CP211 = conditions: P. falciparum in erythrocytes, SYBR Green DNA, 72 h; series mostly up to 28.7 µM
Procedure, shortened: as §1

CP215 = conditions: P. falciparum in erythrocytes, SYBR Green DNA, 72 h; series mostly up to 28.7 µM
Procedure, shortened: as §1

CP217 = conditions: P. falciparum in erythrocytes, SYBR Green DNA, 72 h; series mostly up to 28.7 µM
Procedure, shortened: as §1

CP250 = conditions: P. falciparum in erythrocytes, SYBR Green DNA, 72 h; series mostly up to 12.8 µM
Procedure, shortened: as §1

CP252 = conditions: P. falciparum in erythrocytes, SYBR Green DNA, 72 h; series mostly up to 12.8 µM
Procedure, shortened: as §1

CP256 = conditions: P. falciparum in erythrocytes, SYBR Green DNA, 72 h; series mostly up to 28.7 µM
Procedure, shortened: as §1

CP262 = conditions: P. falciparum in erythrocytes, SYBR Green DNA, 72 h; series mostly up to 28.7 µM
Procedure, shortened: as §1

CP266 = conditions: P. falciparum in erythrocytes, SYBR Green DNA, 72 h; series mostly up to 12.8 µM
Procedure, shortened: as §1

CP269 = conditions: P. falciparum in erythrocytes, SYBR Green DNA, 72 h; series mostly up to 28.7 µM
Procedure, shortened: as §1

CP325 = conditions: P. falciparum in erythrocytes, SYBR Green DNA, 72 h; series mostly up to 28.7 µM
Procedure, shortened: as §1

CP329 = conditions: P. falciparum in erythrocytes, SYBR Green DNA, 72 h; series mostly up to 28.7 µM
Procedure, shortened: as §1

ECU = conditions: P. falciparum in erythrocytes, SYBR Green DNA, 72 h; series mostly up to 28.7 µM
Procedure, shortened: as §1

FAB9 = conditions: P. falciparum in erythrocytes, SYBR Green DNA, 72 h; series mostly up to 28.7 µM
Procedure, shortened: as §1

P93_24 = conditions: P. falciparum in erythrocytes, SYBR Green DNA, 72 h; series mostly up to 28.7 µM
Procedure, shortened: as §1

PAD = conditions: P. falciparum in erythrocytes, SYBR Green DNA, 72 h; series mostly up to 28.7 µM
Procedure, shortened: as §1

PC15 = conditions: P. falciparum in erythrocytes, SYBR Green DNA, 72 h; series mostly up to 28.7 µM
Procedure, shortened: as §1

PC26 = conditions: P. falciparum in erythrocytes, SYBR Green DNA, 72 h; series mostly up to 28.7 µM
Procedure, shortened: as §1

SC27B = conditions: P. falciparum in erythrocytes, SYBR Green DNA, 72 h; series mostly up to 28.7 µM
Procedure, shortened: as §1

Measured: Potency

C[C@H]1CN(C2CCC(C#N)(c3ccc(F)cc3)CC2)CC[C@@]1(C(=O)O)c1ccccc1 (stereo not given in full)
inactive: all assays above

N[C@H]1C[C@H]1c1ccccc1
inactive: all assays above
